Several values for one entry are separate records, joined by “and”; a condition that tells them apart may be missing. Equal values may be shown once. Inconclusive results are not listed. Activity calls are given as the source filed them. Unless noted, the call rests on the fitted dose curve; in most records, active means well fitted curve in the direction sought with a large enough effect; inconclusive means small, poorly fitted or top-dose-only effect, or another doubt; inactive means no such curve, though single readings can be large; an effect the other way counts as inactive or inconclusive.
Columns and labels:
[1] = Cell Viability - BJ (AID 421; calls by dose curve;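 further: potency means the concentration at half of the fitted maximal effect; cells exposed to compound for 40 hours at 37 °C before readout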); settings: BJ fibroblast viability, qHTS
Summary of the method: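 Cytotoxicity in human BJ foreskin fibroblasts is scored as loss of cellular ATP after a 40-hour exposure, measured by luciferase luminescence. Controls are DMSO and 100 uM tamoxifen.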

[2] = Cell Viability - Jurkat (AID 426;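 active means dose-dependent loss of cell ATP signal giving a full or clear fitted curve, ranked by lower potency value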;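 further: potency means the concentration at half of the fitted maximal effect; cells exposed to compound for 40 hours at 37 °C before ATP read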); settings: qHTS
Summary of the method: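 Cells of the human T-cell leukemia line Jurkat (E6-1) are seeded at 5000 per well, treated with compound across a concentration range for 40 hours at 37 °C, then lysed with CellTiter-Glo; luminescence reports ATP.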

[3] = Cell Viability - MRC5 (AID 434; calls by dose curve;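 further: potency means the concentration at half of the fitted maximal effect; potency reflects cytotoxicity seen as loss of intracellular ATP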); settings: MRC5 lung fibroblast viability, qHTS
Summary of the method: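 ATP luminescence read-out (CellTiter-Glo, 20 min RT) after 40 hr, 37 °C compound exposure of 1500 MRC5 cells/well. Data normalized to DMSO (basal) and 100 uM tamoxifen (100% inhibition); AC50 from standard Hill equation.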

[4] = Cell Viability - SK-N-SH (AID 435; calls by dose curve;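 further: potency means the concentration at half of the fitted maximal effect; compound exposure lasted 40 h at 37 °C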); settings: SK-N-SH neuroblastoma cell viability qHTS
Summary of the method: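 CellTiter-Glo ATP luminescence, 20 min RT read; cells pre-plated 5 hr, compound 40 hr at 37 °C, 1500 cells/well, complete medium. Normalized DMSO = 0, 100 uM tamoxifen = 100% inhibition; Hill-fit AC50.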

[5] = target: Mitogen-activated protein kinase 10 (Mus musculus) (UniProt Q61831); assay: JNK3 AlphaScreen Assay (AID 530; active means well fitted curve in either direction with a large enough effect, not every such curve was filed as active;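 further: kinase came from lysate of stimulated human HepG2 cells; signal reports phosphorylation of biotinylated GST-cJun 1-79 at Ser73 with 10 µM ATP; on the % scale 0 is the no-effect control and ±100 the full control effect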)
Summary of the method: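 Activity was read by AlphaScreen after JNK3-containing HepG2 lysate (cytokine pre-activated) phosphorylated biotinylated GST-cJun with 10 uM ATP at room temperature. Phospho-Ser73 cJun antibody with Protein-A acceptor beads provided detection.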

[6] = Cell Viability - Renal Proximal Tubule (AID 545); settings: renal proximal tubule cells viability; activity change, negative = cytotoxicity: at 91.7 µM (top of the series) unless noted; further: nearly all actives have a fitted effect of over 40% in size; further: potency means the concentration at half of the fitted maximal effect;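 on activity change, negative = cytotoxicity: 0% = DMSO only and -100% = 100 µM tamoxifen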
Summary of the method: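 Rat kidney proximal tubule cells, freshly isolated; 1000 cells/well, 5 hr settle, compound 40 hr 37 °C. CellTiter-Glo 20 min RT, luminescence read. AC50 by standard Hill fit.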

[7] = Cell Viability - Mesenchymal (AID 546); settings: mesenchymal cells viability, qHTS; activity change, negative = cytotoxicity: at 91.7 µM (top of the series);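 further: cells exposed to compound for 40 hours before reading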; further: potency means the concentration at half of the fitted maximal effect;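 on activity change, negative = cytotoxicity: 0% = DMSO only and -100% = 100 µM tamoxifen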
Summary of the method: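 Human renal mesenchymal cells (glomerulus-derived), 1000 cells/well, 5 hr 37 °C pre-incubation; compound 40 hr, 37 °C; CellTiter-Glo, 20 min RT; luminescence; AC50 via Hill equation.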

[8] = Cellular Toxicity (caspase-3) HUV-EC-C (AID 656);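 further: 0% = DMSO basal and 100% = 100 µM tamoxifen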
Summary of the method: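 Luminescent caspase-3/7 activation (aminoluciferin substrate cleavage) in HUV-EC-C cells after 16 hr compound exposure, 37°C. Signal normalized to DMSO basal and 100 uM tamoxifen as 100%; AC50 from concentration-response fitted with the Hill equation.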

[9] = Cellular Toxicity (caspase-3) N2a (AID 665);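 further: compound exposure lasted 16 h at 37 °C before readout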
Summary of the method: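 Caspase-3/7 activation, measured as increased luminescence from aminoluciferin release, is quantified in mouse N2a cells exposed to compounds for 16 h. Values are normalized to DMSO and 10 uM staurosporine, with AC50 derived by Hill modelling.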

[10] = target: Cytochrome P450 3A4 (Homo sapiens) (UniProt P08684); assay: qHTS Assay for Inhibitors and Substrates of Cytochrome P450 3A4 (AID 884); further: nearly all actives have a fitted effect of over 50% in size; further: potency means the concentration at half of the fitted maximal effect
Chain of Cytochrome P450 3A4 (Homo sapiens) (P08684 whole entry, looked up): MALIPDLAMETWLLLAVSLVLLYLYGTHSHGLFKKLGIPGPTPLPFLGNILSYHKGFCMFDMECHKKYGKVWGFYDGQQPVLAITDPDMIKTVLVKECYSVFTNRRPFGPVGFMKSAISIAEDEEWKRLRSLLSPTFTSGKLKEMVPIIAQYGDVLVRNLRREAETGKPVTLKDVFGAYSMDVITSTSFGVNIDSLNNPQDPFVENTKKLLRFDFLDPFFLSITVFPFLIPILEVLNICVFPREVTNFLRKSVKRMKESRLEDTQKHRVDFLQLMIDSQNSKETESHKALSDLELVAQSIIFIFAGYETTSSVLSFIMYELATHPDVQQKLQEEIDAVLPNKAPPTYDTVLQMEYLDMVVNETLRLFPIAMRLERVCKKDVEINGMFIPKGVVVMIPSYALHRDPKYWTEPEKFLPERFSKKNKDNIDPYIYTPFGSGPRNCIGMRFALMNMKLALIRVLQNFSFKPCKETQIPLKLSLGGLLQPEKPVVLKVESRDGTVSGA
Summary of the method: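 Luminescent readout of luciferin produced by CYP3A4 (20 nM) dealkylation of Luciferin-PPXE, 25 uM (its KM). NADPH-driven reaction ran 60 min at RT after 10 min compound preincubation; data scaled to 57 uM ketoconazole as 100% inhibition.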

[11] = Cell Viability - LYMP1-003 - Assay at 24 hr (AID 963); further: potency means the concentration at half of the fitted maximal effect
Summary of the method: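 Cytotoxicity is scored as a concentration-dependent fall in ATP-linked luciferase signal in human lymphoblastoid LYMP1-003 cells treated 24 hr at 37 C in complete culture medium.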

[12] = Cell Viability - LYMP2-003 (AID 965);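 further: cells exposed to compounds for 24 h before reading; nearly all actives have a fitted effect of over 50% in size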; further: potency means the concentration at half of the fitted maximal effect;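 on activity change, negative = cytotoxicity: 0% = DMSO only and full effect = 92 µM tetraoctylammonium bromide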
Summary of the method: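 CellTiter-Glo luminescence (cellular ATP) after 24 h compound exposure at 37 C in complete medium; 2500 cells/well, 5 h settling beforehand. Concentration-response fitted to standard Hill equation for AC50. Tetraoctylammonium bromide served as positive control.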

[13] = qHTS assay for environmental chemicals that activate the Aryl hydrocarbon Receptor (AhR) signaling pathway (AID 651777); settings: 1A2-DRE human hepatoma cells, luciferase, 24 h; activation: stronger effect = higher value; further: nearly all actives have a fitted effect of over 15% in size; further: potency means the concentration at half of the fitted maximal effect; on activation: % of control where 0% means no effect
Summary of the method: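 Induction of CYP1A2 transcription through AhR is detected by luciferase in 1A2-DRE hepatoma cells. Compounds or DMSO act for 24 hr at 37 C before a 30 min One-Glo step at room temperature.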

[14] = target: Cytochrome P450 1A2 (Homo sapiens) (UniProt P05177); assay: p450-cyp1a2 (AID 410; calls by dose curve; further: potency means the concentration at half of the fitted maximal effect)
Chain of Cytochrome P450 1A2 (Homo sapiens) (P05177 whole entry, looked up): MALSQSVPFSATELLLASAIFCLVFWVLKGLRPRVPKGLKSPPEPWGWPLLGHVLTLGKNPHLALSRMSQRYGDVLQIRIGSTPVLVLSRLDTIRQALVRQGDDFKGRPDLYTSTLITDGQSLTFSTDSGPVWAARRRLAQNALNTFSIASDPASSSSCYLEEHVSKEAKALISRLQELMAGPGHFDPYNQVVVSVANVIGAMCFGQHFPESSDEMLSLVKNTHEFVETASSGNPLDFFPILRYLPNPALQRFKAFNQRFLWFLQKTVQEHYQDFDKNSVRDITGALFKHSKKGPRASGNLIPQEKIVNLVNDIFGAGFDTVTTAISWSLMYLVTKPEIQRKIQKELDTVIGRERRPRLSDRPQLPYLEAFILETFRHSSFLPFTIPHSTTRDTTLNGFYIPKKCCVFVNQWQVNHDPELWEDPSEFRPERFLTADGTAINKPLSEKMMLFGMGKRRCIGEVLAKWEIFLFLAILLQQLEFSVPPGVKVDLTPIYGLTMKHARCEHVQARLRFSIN
Summary of the method: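 O-Demethylation of luciferin 6' methyl ether by human CYP1A2 is monitored as luciferase luminescence. Substrate sits at Km (100uM); enzyme is 20nM. Values are scaled to 57 uM furafylline as maximal inhibition.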

[15] = target: Glucocorticoid receptor (Homo sapiens) (UniProt P04150); assay: GR-EFC Redistribution (AID 451; calls by dose curve; further: potency means the concentration at half of the fitted maximal effect); settings: CHO-K1 GR-EFC translocation, beta-gal luminescence, 2 h
Chain of Glucocorticoid receptor (Homo sapiens) (P04150 whole entry, looked up, the tested form may be a part): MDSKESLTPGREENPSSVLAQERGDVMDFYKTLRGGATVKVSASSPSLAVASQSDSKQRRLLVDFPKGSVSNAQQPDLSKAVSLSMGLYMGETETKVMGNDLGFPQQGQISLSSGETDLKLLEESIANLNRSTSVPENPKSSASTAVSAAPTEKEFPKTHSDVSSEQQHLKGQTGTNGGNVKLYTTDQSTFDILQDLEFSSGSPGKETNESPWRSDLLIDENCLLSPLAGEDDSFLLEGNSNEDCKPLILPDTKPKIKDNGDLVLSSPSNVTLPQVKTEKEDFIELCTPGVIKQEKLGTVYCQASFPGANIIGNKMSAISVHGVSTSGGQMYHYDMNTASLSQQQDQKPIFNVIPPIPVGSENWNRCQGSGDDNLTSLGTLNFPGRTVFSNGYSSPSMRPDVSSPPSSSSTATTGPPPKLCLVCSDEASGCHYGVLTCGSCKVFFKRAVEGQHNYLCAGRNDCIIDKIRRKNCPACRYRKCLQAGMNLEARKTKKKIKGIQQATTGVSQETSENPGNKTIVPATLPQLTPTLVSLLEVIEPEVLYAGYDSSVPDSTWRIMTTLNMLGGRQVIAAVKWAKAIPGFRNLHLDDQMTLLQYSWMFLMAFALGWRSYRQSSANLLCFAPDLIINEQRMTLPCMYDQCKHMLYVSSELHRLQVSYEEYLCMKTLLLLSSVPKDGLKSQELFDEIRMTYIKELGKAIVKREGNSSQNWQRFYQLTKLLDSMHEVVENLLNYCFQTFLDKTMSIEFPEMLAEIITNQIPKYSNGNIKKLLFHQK
Summary of the method: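 CHO-K1 cells expressing nuclear EA and GR-ED fragments of b-gal; compounds titrated up to 46 uM final, 2 h at 37 C. GR nuclear translocation read as complemented b-gal luminescence after 1 h RT detection.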

[16] = target: Cytochrome P450 2D6 (Homo sapiens) (UniProt P10635); assay: qHTS Assay for Inhibitors and Substrates of Cytochrome P450 2D6 (AID 891); further: nearly all actives have a fitted effect of over 60% in size; further: potency means the concentration at half of the fitted maximal effect
Chain of Cytochrome P450 2D6 (Homo sapiens) (P10635 whole entry, looked up): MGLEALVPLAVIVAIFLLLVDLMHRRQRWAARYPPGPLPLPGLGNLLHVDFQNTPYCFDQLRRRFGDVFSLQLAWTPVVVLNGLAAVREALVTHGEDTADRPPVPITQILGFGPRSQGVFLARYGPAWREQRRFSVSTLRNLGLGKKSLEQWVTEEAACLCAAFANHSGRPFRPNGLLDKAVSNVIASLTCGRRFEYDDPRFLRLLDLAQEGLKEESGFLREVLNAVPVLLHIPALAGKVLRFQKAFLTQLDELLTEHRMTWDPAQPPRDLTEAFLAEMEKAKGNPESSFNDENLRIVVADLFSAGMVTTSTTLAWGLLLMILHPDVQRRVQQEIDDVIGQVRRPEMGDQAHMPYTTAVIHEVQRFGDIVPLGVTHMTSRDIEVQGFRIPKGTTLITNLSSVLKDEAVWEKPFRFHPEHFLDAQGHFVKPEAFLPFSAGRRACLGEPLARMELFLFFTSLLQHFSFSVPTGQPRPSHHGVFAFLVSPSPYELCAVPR
Summary of the method: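 Luminescent read-out of luciferin formed by 5 nM human CYP2D6 demethylating 30 uM Luciferin-ME EGE (Km level) over 60 min at room temperature after NADPH regeneration addition. Data normalized to full inhibition by 1.43 uM quinidine.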

[17] = target: Cytochrome P450 2C19 (Homo sapiens) (UniProt P33261); assay: qHTS Assay for Inhibitors and Substrates of Cytochrome P450 2C19 (AID 899); further: on the % scale 0 is the no-effect control and ±100 the full control effect; nearly all actives have a fitted effect of over 60% in size
Chain of Cytochrome P450 2C19 (Homo sapiens) (P33261 whole entry, looked up): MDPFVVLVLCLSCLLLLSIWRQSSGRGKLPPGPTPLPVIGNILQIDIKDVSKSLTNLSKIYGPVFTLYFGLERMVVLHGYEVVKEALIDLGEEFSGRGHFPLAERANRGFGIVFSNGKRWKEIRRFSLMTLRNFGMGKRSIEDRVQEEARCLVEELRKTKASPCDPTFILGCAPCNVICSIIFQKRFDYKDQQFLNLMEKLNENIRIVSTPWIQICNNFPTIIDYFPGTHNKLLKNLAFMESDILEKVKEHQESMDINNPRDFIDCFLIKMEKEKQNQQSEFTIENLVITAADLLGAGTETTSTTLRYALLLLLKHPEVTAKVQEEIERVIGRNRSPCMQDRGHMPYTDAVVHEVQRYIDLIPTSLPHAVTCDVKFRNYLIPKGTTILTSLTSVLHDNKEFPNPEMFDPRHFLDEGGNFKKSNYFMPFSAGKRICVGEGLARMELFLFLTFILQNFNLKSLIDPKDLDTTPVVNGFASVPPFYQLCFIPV
Summary of the method: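 Luminescent read-out of luciferin formed from Luciferin-H EGE (10uM, equal to KM). Enzyme 5nM in 50mM KPO4; compound added, 10 min at 37C, then NADPH regenerating system for 60 min at 37C. Full inhibition defined by 57uM ketoconazole.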

[18] = target: 3',5'-cyclic-AMP phosphodiesterase 4B (Homo sapiens) (UniProt Q07343); assay: qHTS Assay for Inhibitors of PDE-IV (AID 607; active means well fitted activation curve with a large enough effect in the main read-out, with a control signal flat, not every such curve was filed as active; further: % of control where 0% means no effect)
Chain of 3',5'-cyclic-AMP phosphodiesterase 4B (Homo sapiens) (Q07343 whole entry, looked up): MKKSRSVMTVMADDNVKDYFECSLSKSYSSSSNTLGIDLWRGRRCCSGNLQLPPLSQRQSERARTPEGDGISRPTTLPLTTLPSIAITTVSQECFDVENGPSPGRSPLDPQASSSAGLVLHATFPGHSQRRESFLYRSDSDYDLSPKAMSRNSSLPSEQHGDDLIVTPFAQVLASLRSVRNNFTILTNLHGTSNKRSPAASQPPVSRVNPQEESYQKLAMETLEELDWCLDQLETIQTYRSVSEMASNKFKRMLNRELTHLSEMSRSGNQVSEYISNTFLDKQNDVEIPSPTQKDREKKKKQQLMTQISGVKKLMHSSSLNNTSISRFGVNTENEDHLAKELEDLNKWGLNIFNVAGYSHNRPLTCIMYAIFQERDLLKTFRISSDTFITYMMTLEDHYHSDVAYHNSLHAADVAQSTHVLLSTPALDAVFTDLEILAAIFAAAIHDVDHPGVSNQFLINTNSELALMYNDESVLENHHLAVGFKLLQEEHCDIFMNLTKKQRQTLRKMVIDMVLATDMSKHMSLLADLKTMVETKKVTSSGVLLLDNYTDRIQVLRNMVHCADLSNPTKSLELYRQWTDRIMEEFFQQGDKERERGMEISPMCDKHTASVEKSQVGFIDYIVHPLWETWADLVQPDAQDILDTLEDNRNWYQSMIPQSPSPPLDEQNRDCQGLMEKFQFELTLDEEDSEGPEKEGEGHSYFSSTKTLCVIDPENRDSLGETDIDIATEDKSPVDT
Summary of the method: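 The readout is membrane depolarisation from a cAMP-sensing CNG channel, detected with a potential dye at ex 535/em 590. Cells were HEK293-derived (endogenous PDE-IV) at 1000 cells/well, titrated up to 22.9 uM final.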

COP(=O)(OC)O/C(=C\Cl)c1cc(Cl)c(Cl)cc1Cl
inactive: Potency [1] > 92 µM | Potency [3] > 92 µM | outcome [5] | Potency [6] | Potency [7] | outcome [8] | outcome [9] | Potency [10] | Potency [11] | Potency [12] | activation [13] 0.406%
active: Potency [2] 32.2 µM | Potency [4] 33.5 µM

CN[C@H]1[C@H]2[C@H]3CCN2C[C@@H]1O3
inactive: Potency [14] | Potency [15] > 46 µM | outcome [5] | Potency [16] | Potency [17]

COC(=O)[C@@]1(Cc2ccc(F)cc2)[C@H]2c3cc(C(=O)N(C)C)[nH]c3C[C@H]2CN1C(=O)c1ccccc1
inactive: outcome [5] | outcome [18]
active: Potency [14] 20 µM | Potency [10] 631 nM

Cc1ccc2ccccc2c1C
inactive: Potency [1] > 92 µM | Potency [2] > 92 µM | Potency [3] > 92 µM | Potency [4] > 92 µM | activation [13] 1.49%

Nc1ccccc1C(=O)OCCc1ccccc1
inactive: Potency [1] > 92 µM | Potency [2] > 92 µM | Potency [3] > 92 µM | Potency [4] > 92 µM | Potency [7] | outcome [8] | outcome [9] | Potency [11] | Potency [12]
active: Potency [13] 44.7 µM

CN(CCc1ccc(Cl)c(Cl)c1)[C@H]1CCCC[C@H]1N1CCCC1
active: Potency [14] 31.6 µM | Potency [16] 0.0063 µM
inactive: Potency [15] > 46 µM | outcome [5]

O=C1C[C@H]2OCCC=C3CN4CC[C@@]56c7ccccc7N1[C@@H]5[C@H]2[C@H]3C[C@@H]46
inactive: Potency [14] | Potency [15] > 46 µM | outcome [5] | outcome [18] | Potency [16] | Potency [17]

COc1cc2c(cc1OC)[C@]13CCN4CC5=CCO[C@@H]6CC(=O)N2[C@@H]1[C@H]6[C@@H]5C[C@H]43
inactive: Potency [14] | outcome [5] | Potency [16] | Potency [17]

O=[N+]([O-])c1cc(C(F)(F)F)cc([N+](=O)[O-])c1Cl
inactive: Potency [1] > 92 µM | Potency [3] > 92 µM | Potency [4] > 92 µM | outcome [5] | Potency [6] | Potency [7] | outcome [8] | outcome [9] | Potency [10] | Potency [11] | activation [13] 0.493%
active: Potency [2] 32.8 µM

[CH3][Hg][Cl]
inactive: outcome [5] | outcome [8] | outcome [9] | Potency [10] | activation [13] 1.1%
active: Potency [1] 26.7 µM | Potency [2] 1.49 µM | Potency [3] 25.3 µM | Potency [4] 17.4 µM | activity change, negative = cytotoxicity [6] -104% | Potency [7] 6.31 µM | Potency [11] 50.1 µM | Potency [12] 5.01 µM

O=C1C2(Cl)C3(Cl)C4(Cl)C(Cl)(Cl)C5(Cl)C3(Cl)C1(Cl)C5(Cl)C24Cl (configuration not stated)
inactive: outcome [5] | outcome [8] | outcome [9] | activation [13] 0.0088% and 4.7%
active: Potency [1] 26.8 µM and 61.3 µM | Potency [2] 32.8 µM and 53.4 µM | Potency [3] 39.7 µM and 48.6 µM | Potency [4] 33.3 µM and 51.3 µM | Potency [6] 31.6 µM | activity change, negative = cytotoxicity [6] -88.2% | Potency [7] 31.6 µM | activity change, negative = cytotoxicity [7] -92.3% | Potency [10] 10 µM and 15.8 µM | Potency [11] 31.6 µM and 50.1 µM | Potency [12] 39.8 µM

CN(C)c1ccc(N=O)cc1
inactive: Potency [1] > 92 µM | outcome [5] | outcome [8] | outcome [9] | Potency [10]
active: Potency [2] 2.5 µM | Potency [3] 42.1 µM | Potency [4] 7.28 µM | Potency [6] 15.8 µM | Potency [7] 31.6 µM | Potency [11] 7.94 µM | Potency [12] 1.26 µM | Potency [13] 70.8 µM

CC[C@H]1CN2CC[C@@H]1C[C@@H]2[C@H](O)c1ccnc2ccccc12
active: Potency [16] 3.16 µM
inactive: Potency [14] | Potency [15] > 46 µM | outcome [5] | outcome [18] | Potency [17]

O=C(O)[C@@H]1C[C@H]1[C@@H](NP(=O)(c1ccccc1)c1ccccc1)c1ccccc1
inactive: Potency [14] | outcome [5] | outcome [18]

CCCc1cc2c(n1CCO)C(C)C1CN(C(=O)c3ccccc3)C(C)(C(=O)OC)C21 (configuration not stated)
inactive: Potency [14] | outcome [5] | outcome [18]

CO[C@@H](C)[C@](O)(C(=O)OC1=CCN2CC[C@H](O)[C@H]12)C(C)C
inactive: Potency [14] | Potency [15] > 46 µM | outcome [5] | outcome [18] | Potency [16] | Potency [17]

Source: PubChem BioAssay (NCATS)
